Test results taken from ChEMBL document CHEMBL1961873, “Compounds: GSK PKIS; Assays: Nanosyn kinase panel” (2012).

What was measured:
[1] = target: T1, Serine/threonine-protein kinase TBK1 (Homo sapiens) (UniProt Q9UHD2); settings: at 1 µM;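 note: values are mean inhibition of TBK1, screened as part of the GSK published kinase inhibitor set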
T1 sequence (whole entry): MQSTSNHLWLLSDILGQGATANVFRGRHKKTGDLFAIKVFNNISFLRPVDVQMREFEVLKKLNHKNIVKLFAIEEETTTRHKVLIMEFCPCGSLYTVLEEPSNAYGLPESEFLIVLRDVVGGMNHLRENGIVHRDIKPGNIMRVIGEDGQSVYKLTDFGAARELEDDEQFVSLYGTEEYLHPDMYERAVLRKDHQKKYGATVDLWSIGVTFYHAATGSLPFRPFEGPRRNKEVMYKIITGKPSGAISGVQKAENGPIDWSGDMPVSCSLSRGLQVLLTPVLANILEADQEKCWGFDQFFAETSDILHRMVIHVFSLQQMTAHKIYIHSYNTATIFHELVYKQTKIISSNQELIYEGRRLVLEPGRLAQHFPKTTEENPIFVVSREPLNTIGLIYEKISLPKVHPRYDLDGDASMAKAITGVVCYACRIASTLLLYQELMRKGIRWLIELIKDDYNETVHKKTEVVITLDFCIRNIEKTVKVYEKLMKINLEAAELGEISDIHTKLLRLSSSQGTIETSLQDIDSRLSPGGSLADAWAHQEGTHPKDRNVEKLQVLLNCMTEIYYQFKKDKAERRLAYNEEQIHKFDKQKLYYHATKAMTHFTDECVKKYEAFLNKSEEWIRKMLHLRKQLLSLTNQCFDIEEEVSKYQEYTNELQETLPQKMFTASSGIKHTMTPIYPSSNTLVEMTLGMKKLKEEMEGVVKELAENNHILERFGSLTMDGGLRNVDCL

[2] = target: T2, Testis-specific serine/threonine-protein kinase 1 (Homo sapiens) (UniProt Q9BXA7); settings: at 0.1 µM
T2 sequence (whole entry): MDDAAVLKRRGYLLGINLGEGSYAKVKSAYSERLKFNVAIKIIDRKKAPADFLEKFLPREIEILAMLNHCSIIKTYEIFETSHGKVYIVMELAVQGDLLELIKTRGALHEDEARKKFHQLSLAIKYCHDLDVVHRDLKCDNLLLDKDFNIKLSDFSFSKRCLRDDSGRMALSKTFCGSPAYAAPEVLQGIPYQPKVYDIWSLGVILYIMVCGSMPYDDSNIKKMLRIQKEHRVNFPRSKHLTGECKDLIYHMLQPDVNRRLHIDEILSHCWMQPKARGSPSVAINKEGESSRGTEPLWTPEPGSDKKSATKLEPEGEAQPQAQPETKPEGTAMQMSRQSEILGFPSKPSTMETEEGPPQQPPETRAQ

[3] = target: T2, Testis-specific serine/threonine-protein kinase 1 (Homo sapiens); settings: at 1 µM
[4] = target: T3, Testis-specific serine/threonine-protein kinase 2 (Homo sapiens) (UniProt Q96PF2); settings: at 0.1 µM
T3 sequence (whole entry): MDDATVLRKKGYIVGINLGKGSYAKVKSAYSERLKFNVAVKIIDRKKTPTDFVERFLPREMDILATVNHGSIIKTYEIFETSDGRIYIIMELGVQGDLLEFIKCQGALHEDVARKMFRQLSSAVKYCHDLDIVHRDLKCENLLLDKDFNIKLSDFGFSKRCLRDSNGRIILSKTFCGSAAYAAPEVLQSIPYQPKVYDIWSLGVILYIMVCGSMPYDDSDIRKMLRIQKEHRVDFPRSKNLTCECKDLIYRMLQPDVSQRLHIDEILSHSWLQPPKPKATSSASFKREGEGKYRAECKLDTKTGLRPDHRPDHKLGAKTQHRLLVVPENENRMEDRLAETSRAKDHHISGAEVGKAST

[5] = target: T3, Testis-specific serine/threonine-protein kinase 2 (Homo sapiens); settings: at 1 µM
[6] = target: Casein kinase I isoform alpha (Homo sapiens) (UniProt P48729); settings: at 0.1 µM
Sequence of Casein kinase I isoform alpha (Homo sapiens) (P48729 2-337 limits assumed): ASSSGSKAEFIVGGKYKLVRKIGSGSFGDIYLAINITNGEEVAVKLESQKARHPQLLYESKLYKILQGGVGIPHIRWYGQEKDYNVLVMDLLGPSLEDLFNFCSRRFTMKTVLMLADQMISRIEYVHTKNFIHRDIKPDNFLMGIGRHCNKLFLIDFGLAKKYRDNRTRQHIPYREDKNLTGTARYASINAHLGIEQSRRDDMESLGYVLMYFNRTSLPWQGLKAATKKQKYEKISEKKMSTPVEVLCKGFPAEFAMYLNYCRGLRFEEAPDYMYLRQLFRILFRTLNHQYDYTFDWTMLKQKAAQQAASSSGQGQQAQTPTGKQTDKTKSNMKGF

[7] = target: Casein kinase I isoform alpha (Homo sapiens) (UniProt P48729); settings: at 1 µM
[8] = target: Casein kinase I isoform gamma-1 (Homo sapiens) (UniProt Q9HCP0); settings: at 0.1 µM
Sequence of Casein kinase I isoform gamma-1 (Homo sapiens) (Q9HCP0 whole entry, looked up, canonical isoform): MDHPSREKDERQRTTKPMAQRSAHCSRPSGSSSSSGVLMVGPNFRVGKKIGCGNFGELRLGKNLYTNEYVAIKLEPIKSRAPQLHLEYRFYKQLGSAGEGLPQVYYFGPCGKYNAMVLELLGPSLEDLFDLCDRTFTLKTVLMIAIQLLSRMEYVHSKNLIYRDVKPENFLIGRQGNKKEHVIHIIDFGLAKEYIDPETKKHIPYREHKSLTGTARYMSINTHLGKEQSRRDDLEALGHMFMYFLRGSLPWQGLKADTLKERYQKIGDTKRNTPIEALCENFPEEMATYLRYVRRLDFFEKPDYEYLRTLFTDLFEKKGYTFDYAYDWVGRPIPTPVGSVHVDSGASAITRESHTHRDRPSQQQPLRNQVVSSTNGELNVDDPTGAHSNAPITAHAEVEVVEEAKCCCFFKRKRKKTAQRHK

[9] = target: Casein kinase I isoform gamma-1 (Homo sapiens) (UniProt Q9HCP0); settings: at 1 µM
[10] = target: Casein kinase I isoform gamma-2 (Homo sapiens) (UniProt P78368); settings: at 0.1 µM
Sequence of Casein kinase I isoform gamma-2 (Homo sapiens) (P78368 whole entry, looked up, canonical isoform): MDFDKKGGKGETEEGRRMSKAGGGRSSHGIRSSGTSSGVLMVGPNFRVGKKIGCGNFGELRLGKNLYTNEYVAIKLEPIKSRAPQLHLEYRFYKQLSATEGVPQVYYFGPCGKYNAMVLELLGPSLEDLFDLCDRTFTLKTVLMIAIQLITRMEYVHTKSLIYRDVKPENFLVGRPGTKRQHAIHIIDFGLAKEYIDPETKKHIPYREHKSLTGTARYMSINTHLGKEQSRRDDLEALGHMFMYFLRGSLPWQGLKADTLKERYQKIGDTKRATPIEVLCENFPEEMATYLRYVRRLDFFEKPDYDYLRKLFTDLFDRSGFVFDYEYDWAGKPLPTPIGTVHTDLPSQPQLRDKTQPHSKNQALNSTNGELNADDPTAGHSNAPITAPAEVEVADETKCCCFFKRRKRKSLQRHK

[11] = target: Casein kinase I isoform gamma-2 (Homo sapiens) (UniProt P78368); settings: at 1 µM
[12] = target: Casein kinase I isoform gamma-3 (Homo sapiens) (UniProt Q9Y6M4); settings: at 0.1 µM
Sequence of Casein kinase I isoform gamma-3 (Homo sapiens) (Q9Y6M4 whole entry, looked up, canonical isoform): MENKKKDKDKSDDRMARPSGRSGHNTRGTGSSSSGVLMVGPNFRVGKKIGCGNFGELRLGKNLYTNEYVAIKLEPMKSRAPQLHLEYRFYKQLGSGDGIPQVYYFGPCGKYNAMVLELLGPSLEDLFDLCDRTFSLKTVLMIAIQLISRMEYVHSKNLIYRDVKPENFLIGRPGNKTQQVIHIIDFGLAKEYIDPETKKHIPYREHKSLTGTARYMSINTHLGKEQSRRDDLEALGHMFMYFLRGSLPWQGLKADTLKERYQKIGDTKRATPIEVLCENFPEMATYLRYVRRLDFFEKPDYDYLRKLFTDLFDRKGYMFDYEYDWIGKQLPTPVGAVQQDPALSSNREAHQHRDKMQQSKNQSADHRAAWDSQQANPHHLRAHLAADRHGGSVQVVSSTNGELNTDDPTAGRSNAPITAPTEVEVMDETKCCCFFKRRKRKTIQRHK

[13] = target: Casein kinase I isoform gamma-3 (Homo sapiens) (UniProt Q9Y6M4); settings: at 1 µM
[14] = target: Cyclin-dependent kinase 1 (Homo sapiens) (UniProt P06493); settings: at 0.1 µM
Sequence of Cyclin-dependent kinase 1 (Homo sapiens) (P06493 whole entry, looked up): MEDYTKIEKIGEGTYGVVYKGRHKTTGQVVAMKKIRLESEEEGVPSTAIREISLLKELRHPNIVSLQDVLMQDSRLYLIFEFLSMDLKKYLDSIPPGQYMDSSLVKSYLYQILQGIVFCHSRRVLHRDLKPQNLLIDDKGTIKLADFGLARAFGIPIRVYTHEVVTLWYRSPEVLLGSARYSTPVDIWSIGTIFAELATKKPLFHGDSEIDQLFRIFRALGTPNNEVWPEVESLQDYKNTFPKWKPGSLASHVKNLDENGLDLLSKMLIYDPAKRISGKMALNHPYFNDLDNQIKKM

[15] = target: Cyclin-dependent kinase 1 (Homo sapiens) (UniProt P06493); settings: at 1 µM
[16] = target: Cyclin-dependent kinase 2 (Homo sapiens) (UniProt P24941); settings: at 0.1 µM
[17] = target: Cyclin-dependent kinase 2 (Homo sapiens) (UniProt P24941); settings: at 1 µM
[18] = target: Cyclin-dependent kinase 2 (Homo sapiens) (UniProt P24941); settings: at 0.1 µM; remark: listed apart in the source
[19] = target: Cyclin-dependent kinase 2 (Homo sapiens) (UniProt P24941); settings: at 1 µM; remark: listed apart in the source
[20] = target: CDK3/Cyclin E (Homo sapiens) (UniProt P24864+Q00526); settings: at 0.1 µM;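 note: reported percentages are mean inhibition values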
Sequence of CDK3/Cyclin E (Homo sapiens) (P24864 whole entry, looked up): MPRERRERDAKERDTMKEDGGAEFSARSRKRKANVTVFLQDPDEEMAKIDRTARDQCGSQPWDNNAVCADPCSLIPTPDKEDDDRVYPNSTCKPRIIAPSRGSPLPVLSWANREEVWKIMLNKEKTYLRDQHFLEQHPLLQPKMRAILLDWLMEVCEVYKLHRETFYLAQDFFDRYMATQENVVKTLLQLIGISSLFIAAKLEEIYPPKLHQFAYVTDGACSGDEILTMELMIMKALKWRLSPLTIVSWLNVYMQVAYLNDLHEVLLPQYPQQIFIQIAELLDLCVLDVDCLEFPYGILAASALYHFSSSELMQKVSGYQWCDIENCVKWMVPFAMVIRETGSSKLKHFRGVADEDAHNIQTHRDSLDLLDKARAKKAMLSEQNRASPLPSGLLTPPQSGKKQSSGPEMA
Sequence of CDK3/Cyclin E (Homo sapiens) (Q00526 whole entry, looked up): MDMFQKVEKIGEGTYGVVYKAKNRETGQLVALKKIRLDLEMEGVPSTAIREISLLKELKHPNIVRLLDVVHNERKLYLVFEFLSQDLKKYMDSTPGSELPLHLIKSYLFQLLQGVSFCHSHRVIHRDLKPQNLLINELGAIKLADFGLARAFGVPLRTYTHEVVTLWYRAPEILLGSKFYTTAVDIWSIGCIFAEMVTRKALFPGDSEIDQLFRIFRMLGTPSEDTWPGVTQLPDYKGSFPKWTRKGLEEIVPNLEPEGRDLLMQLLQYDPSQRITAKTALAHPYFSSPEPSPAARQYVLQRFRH

SMILES	inhibition [1] [%]	inhibition [2] [%]	inhibition [3] [%]	inhibition [4] [%]	inhibition [5] [%]	inhibition [6] [%]	inhibition [7] [%]	inhibition [8] [%]	inhibition [9] [%]	inhibition [10] [%]	inhibition [11] [%]	inhibition [12] [%]	inhibition [13] [%]	inhibition [14] [%]	inhibition [15] [%]	inhibition [16] [%]	inhibition [17] [%]	inhibition [18] [%]	inhibition [19] [%]	inhibition [20] [%]
CN(C)CCCn1c(-c2nonc2N)nc2cnccc21	6.08	3.44	7.78	0.64	0.45	5.03	6.31	4.45	5.34	3.15	4.54	1.5	3.26	1.58	2.19	2.53	-3.59	4.53	6.13	4.24
Nc1nccc(C#Cc2cncnc2Nc2ccc(OCc3cccc(F)c3)c(Cl)c2)n1	9.39	2.97	1.86	1.69	-1.18	4.12	5.01	3.44	4.16	2.25	3.89	3.42	3.02	0.61	2.58	1.73	1.37	3.74	5.25	1.09
ON=C1CCc2cc(-c3nc(C4CCNCC4)[nH]c3-c3ccncc3)ccc21	1.68	0.96	0.73	-0.31	-0.97	-0.25	8.55	0.25	1.66	1.32	1.04	1.01	0.07	0.23	2.04	0.63	-0.53	1.2	2.51	2.27
Cc1cc(Cl)cc2c1NC(=O)C2=NNc1ccc(S(N)(=O)=O)cc1	1.59	4.21	4.86	2.71	5.17	1.05	0.59	1.63	1.59	1.66	1.54	-0.43	0.95	1.08	1.91	1.27	2.22	1.42	4.71	3.25
Cc1ccc(NC(=O)CC2CC2)cc1-c1ccc(C(=O)NCC2CC2)cc1	5.71	3.65	2.94	2.59	1.29	7.12	3.9	1.42	2.32	2.95	2.91	0.5	2.08	-0.23	0.76	-1.15	-1.13	1.18	2.92	1.73
Cc1ccc(O)cc1Nc1ccnc2ccc(S(C)(=O)=O)cc12	9.14	3.95	4.63	2.41	3.33	11.9	43.8	4.05	7.45	4.13	6.1	3.71	9.28	1.72	-1.86	2.82	4.49	4.22	4.92	2.71
O=C1Nc2ccccc2/C1=C/Nc1ccc2[nH]c(=O)[nH]c2c1	21.2	4.5	8.92	3.14	4.56	8.75	21.8	4.87	7.45	3.6	7.61	3.84	7.65	1.63	8.12	2.91	7.88	3.74	12.8	5.68
Cc1ccc2c(c1)/C(=N/Nc1ccc(S(N)(=O)=O)cc1)C(=O)N2	6.6	-0.94	0.43	-0.24	-1.16	0.07	-0.4	0.78	1.26	0.31	0.86	1.81	-0.55	3.51	23.4	27	69.6	35	74.2	14.9
CN(C)C(=O)O[C@@H]1CN[C@@H](C#Cc2cc3ncnc(Nc4ccc(OCc5cccc(F)c5)c(Cl)c4)c3s2)C1	2.9	-0.67	-0.36	-0.92	-1.41	9.15	6.58	2	6.01	1.45	5.93	0.73	5.49	0.38	0.19	0.82	7.43	0.72	1.06	3.66
CN(c1ccc(NC(=O)Nc2ccc(OC(F)(F)F)cc2)cc1)c1ccnc(Nc2cccc(S(N)(=O)=O)c2)n1	9.01	1.37	2.44	1.3	1.3	2.69	-0.75	2.75	3.06	2.32	2.66	1.74	2.37	-0.1	5.09	0.55	14.4	1.2	7.47	-0.62
NS(=O)(=O)c1cccc(-c2cc3ccncc3cc2OCc2ccccc2)c1	6.61	2.13	0.96	2.68	0.84	0.06	3.92	4.57	4.83	3.06	4.41	4.33	2.71	2.03	2.22	1.1	3.16	5.88	6.78	3.65
